Where “and” joins values, the source holds several entries; their conditions need not be identical. Identical values can stand only once. The whole screen tested about 38,000 compounds, of which about 1,200 (3.2%) showed an effect of 50% or more. The median lay at about -58%. The sample holds strong results, similar compounds and a random draw of the others, so the mix is not that of the screen.
Tested on: Plasmodium falciparum
Test: Calibr Malaria Delayed Death Assay SOP
Format: functional, organism-based
Parameters: scale not given: in the data most compounds retested in dose-response had high values
Settings: concentration 4.99e-06 (unit not given; other assays of the set use mol/L)

SMILES	Percent Effect	Percent Effect (4.99 µM)
O=C(Cc1ccncc1)N1CCC2(CC1)CC(c1ccccc1)CO2.O=C(O)C(F)(F)F (configuration not stated)	-32.94%	–
Nc1nc2c(c(N3CCCC(CN4CCCC4=O)C3)n1)CCNCC2 (configuration not stated)	-109.9%	–
COc1cc(CN2CC(=O)N(c3ccc(C)cc3)CC2C)cc(OC)c1 (configuration not stated)	43.44%	–
Cc1cccc(CN2CCc3ncnc(N4CCCC4)c3CC2)n1.O=C(O)C(F)(F)F	-17.07%	–
COc1c(CNC2CCc3cc(F)ccc32)c(C(C)C)nn1C (configuration not stated)	57.77%	–
Cn1cc(CN2CCCC(CCc3c(F)cccc3F)C2)cn1 (configuration not stated)	78.37%	–
Cc1cc(C)n(C2CCCN(C(=O)Cc3cccs3)C2)n1 (configuration not stated)	-45.18%	–
NC(=O)CN(C(=O)c1c[nH]c2ncccc12)C1CCCC1	-54.97%	–
CC(C)c1nnc(CN2CC(n3cccn3)Cc3ccccc32)o1 (configuration not stated)	-227.8%	–
FC1(F)CCN(c2ccccc2)CC12CCN(c1ncccn1)C2 (configuration not stated)	-152.8%	–
Cc1cccnc1CNC(=O)N(CCCO)C1CCc2ccccc21 (configuration not stated)	-23.18%	–
CCc1cc(NCCCOC2CCCC2)ncn1	-19.37%	–
Cc1cccc(CN2CCOCC3(CCN(C4CCOCC4)C3)C2)c1.O=C(O)C(F)(F)F.O=C(O)C(F)(F)F (configuration not stated)	78%	–
CCCn1cc(-c2cc(C(=O)N(C)C)c3ccc(C)cc3n2)cn1	–	-45.66% and -43.3%
Cc1cnn(C2CN(CC(O)c3ccccc3)C2)c1 (configuration not stated)	40.53%	–
c1coc(CN2CCc3ncnc(C4CCOC4)c3CC2)c1 (configuration not stated)	-48.34%	–
O=C(Cc1cccc(F)c1)NC1CCCc2cn[nH]c21 (configuration not stated)	-5.228%	–
Cc1cccc(CN2CCC3(CCCN(Cc4cnn(C)c4)C3)C2)n1.O=C(O)C(F)(F)F.O=C(O)C(F)(F)F (configuration not stated)	-27.4%	–
Cc1ccccc1N1CC2(CCN(S(=O)(=O)C3CC3)C2)CC1=O (configuration not stated)	-190.8%	–
CCN1CC2(CC1=O)CN(C(=O)c1ccoc1)CCN(C(=O)N(C)C)C2 (configuration not stated)	-39.9%	–
c1cc(N2CCC3(COCc4cnc(NCC5CC5)nc43)C2)ncn1 (configuration not stated)	-14.49%	–
COc1ccc(C(NCc2cccc(O)c2)C2CC2)cc1 (configuration not stated)	83.32%	–
Clc1cc(CN2CCCC(Cn3cncn3)C2)c2ncccc2c1 (configuration not stated)	36.9%	–

SMILES	Percent Effect	Percent Effect (4.99 µM)
CCc1nc(NCC2CCCN(C(=O)C3CC3)C2)c2cnn(C)c2n1 (configuration not stated)	-178%	–
Cc1cccc(OC2CCN(C(=O)c3ccc4ncsc4c3)CC2)n1	-115.6%	–
CCc1noc(CN(Cc2cccs2)C2CC2)n1	-139.3%	–
O=C(NC[C@H]1OC[C@@H](N(CC2CC2)CC2CC2)[C@@H]1O)Nc1ccccc1	64.49%	–
Cc1ccc([C@]2(O)CC[C@H]3CN(Cc4cccc(F)c4F)C[C@H]32)nc1.O=C(O)CC(O)(CC(=O)O)C(=O)O	43.22%	–
O=C(CN1CCS(=O)(=O)CC1)NCc1ccccc1F	-87.27%	–
Cn1cc(CN2CCCN(CCCc3ccccc3)CC2)cn1	-23.65%	–
CCc1cnc(N)nc1NC(C)c1ccc(C)c(C)c1 (configuration not stated)	72.97%	–
Cc1nccc(CN2CC[C@H](Oc3cccc(F)c3)[C@@](C)(O)C2)n1	-32.63%	–
Cc1cccc2c1OCCC2NCc1c(C)nn(C)c1N(C)C (configuration not stated)	-2.294%	–
COc1cccc(CN(C)Cc2cc(C#N)ccc2F)c1OC	-37.67%	–
COc1ccc(CCC(=O)NCCN2CCC(c3cccs3)CC2)cc1	74.85%	–
CCc1cnc(N)nc1NC(C)c1cnn(C)c1 (configuration not stated)	-61.87%	–
CCOC(=O)c1cnn(-c2cc(Oc3ccccc3C)ncn2)c1N	-71.43%	–
Fc1cccc(N2CCCC3(CN(Cc4ccco4)CCO3)C2)c1.O=C(O)C(F)(F)F.O=C(O)C(F)(F)F (configuration not stated)	40.81%	–
COCCN1CCc2ncnc(OC(C)C)c2CC1.O=C(O)C(F)(F)F	-76.73%	–
CCOCCOC(C)C(=O)Nc1ccnn1-c1ccccc1C (configuration not stated)	-67.54%	–
CCN(CC)CCNS(=O)(=O)c1cccc(CSC)c1	83.08%	–
CCOc1ccc2[nH]c(=O)c(CN3CCN(S(N)(=O)=O)CC3)cc2c1	-148.7%	–
Cl.NC(CC1CCCCC1)c1ccccc1 (configuration not stated)	55.85%	–
COc1cccc(CNC(C)Cn2cccn2)c1OC.Cl (configuration not stated)	-25.91%	–
Cc1ncc(CNC(=O)N(CCCO)C2CCc3ccccc32)s1 (configuration not stated)	-63.88%	–
CN1CCO[C@@H]2CN(S(=O)(=O)c3ccccc3)C[C@@H]2C1.O=C(O)C(F)(F)F	-22.42%	–

SMILES	Percent Effect	Percent Effect (4.99 µM)
CN(C)C(=O)N1CCCC2(CCN(Cc3ccc(Cl)c(F)c3)C2)C1 (configuration not stated)	40.95%	–
Cc1cc(NC(=O)CCN2CCCCC2Cn2cccn2)no1 (configuration not stated)	-23.88%	–
CC(=O)N1CCO[C@@H]2CN(Cc3cccc(Cl)c3)C[C@@H]2C1.O=C(O)C(F)(F)F	-40.86%	–
COc1ccccc1N1CCC(CNC(=O)N(C)Cc2ccco2)C1 (configuration not stated)	-114.8%	–
CCN1CCCC(CNC(=O)CCc2ccc(OC)c(F)c2)C1 (configuration not stated)	-76.38%	–
CC(C)(C)c1nccc(N2CCC(OCCN3CCCCC3)C2)n1 (configuration not stated)	62.36%	–
CC(O)CN1CCC(CNCc2cccc(C(F)(F)F)c2)CC1 (configuration not stated)	82.43%	–
COc1ccc(Br)cc1CC(=O)N1CCCC1	-142.1%	–
CC(C)COCCC(=O)NCCC(=O)N1CCN(c2ccccn2)CC1	-146.7%	–
Cc1ccc(CN(C)C(=O)CCNS(=O)(=O)c2cccnc2)cc1	36.55%	–
CCN(CC)c1nc(C)cc(C(=O)Nc2ccc(Br)cc2)n1	-6.909%	–
Cc1ccnc(NC(=O)c2cccc(OCc3nnnn3C)c2)c1	-241.7%	–
CC(C)NC(=O)CC1CC2(CCN(S(C)(=O)=O)CC2)c2ccccc21 (configuration not stated)	-30.05%	–
COc1nccc(N2CC[C@@H](N3CCC(O)CC3)[C@H](O)C2)c1C#N	-80.42%	–
COc1cc(CCC(=O)NCC2CC2)ccc1OCC(F)(F)F	-33.72%	–
CCN(CC)CCCNCC1CCOC(C)(C)C1 (configuration not stated)	-55.61%	–
CS(=O)(=O)c1ccc(CN2CCCCC2c2cccc(F)c2)cc1 (configuration not stated)	-43.63%	–
CCn1ncnc1CN1CCc2[nH]cnc2C1Cc1ccccc1 (configuration not stated)	-69.64%	–
CC(=O)NCCC(=O)NCC1(c2c(F)cccc2F)CCCC1	-84.52%	–
CCn1cnc2c(cnn2-c2cccc(C)c2C)c1=O	-109.7%	–
COc1c(C)cnc(CN(C)C2CCOC3(CCOCC3)C2)c1C (configuration not stated)	-5.784%	–
COc1cccc(CNC(C)c2ccc(-n3ccnc3)cc2)c1OC.Cl (configuration not stated)	16.61%	–
CCCn1ncc(C(=O)N2CCN(C3CCCC3)CC2)c1C	-11.79%	–

SMILES	Percent Effect	Percent Effect (4.99 µM)
FC(F)(F)c1ccnc(N2C[C@H]3CCN(c4cccnc4)C[C@H]3C2)n1.O=C(O)C(F)(F)F	-4.152%	–
Clc1ccc(OCCNC2(c3ccc(Br)cc3)CCOCC2)cc1	8.374%	–
O=C(CN1CCCC1c1nc2cc(F)ccc2[nH]1)NCc1ccccn1 (configuration not stated)	-65.25%	–
COc1ccnc(N2CCC(OCCN3CCCCC3)C2)n1 (configuration not stated)	51.05%	–
COCCN(CC1CCCN(C2Cc3ccccc3C2)C1)C(=O)CO (configuration not stated)	58.68%	–
CCc1noc(C)c1C(=O)N1CCC2(CCCN(CC(C)(C)C)C2=O)C1 (configuration not stated)	–	-34.55% and -37.04%
O=C(NCc1ccco1)c1cc(N2CC[C@@H](O)C2)ccn1	-225.7%	–
CC[C@H]1CN2CC[C@H]1C[C@@H]2CNCc1ccc(OC)cc1	6.891%	–
CC(C)(C)OC(=O)NC1CCCN(Cc2cccs2)C1 (configuration not stated)	25.55%	–
CN1CCN(c2ccccc2NC(=O)NCC[S+](C)[O-])CC1 (configuration not stated)	-127.8%	–
CC(C)c1nn(C)c(N(C)C)c1CNC1CCc2cc(F)ccc21.Cl (configuration not stated)	-3.129%	–
CC(C)NC(=O)C1CN(C(=O)CCc2ccccc2)CC12CCOCC2 (configuration not stated)	-79.45%	–
Cc1c(C(C)N)cnn1-c1cccc2ccccc12 (configuration not stated)	74.08%	–
COc1ccc(CN2CCOC[C@H](Oc3cccnc3)C2)cc1	-114.4%	–
Cn1cccc1C(O)CNC(=O)COc1ccccc1F (configuration not stated)	-31.9%	–
CCCn1cc(CNCC(c2ccc(C)s2)N2CCOCC2)cn1 (configuration not stated)	54.23%	–
O=C1CCSCC(C(=O)N2CCC(O)CC2)N1 (configuration not stated)	-111.3%	–
CN(Cc1ccccc1)C(=O)CCNS(=O)(=O)c1cccnc1	-47.09%	–
COc1c(CNC2(c3noc(C)n3)CCC2)c(C)nn1C.Cl	-62.55%	–
CC(C)Oc1ccccc1-c1cc(CN)ccc1F	60.74%	–
Cc1cnn(CCNCc2csc(COc3ccccc3)n2)c1	42.25%	–
Cc1cccc(CN2CC3(CCN(S(=O)(=O)C4CC4)CC3)OCC2=O)n1.O=C(O)C(F)(F)F	-75.59%	–
COCCN1CC2(CCCN(c3ncc(Cl)cc3F)C2)CCC1=O (configuration not stated)	-14.43%	–

Source: ChEMBL document CHEMBL3988442, “University of Dundee, Small-Polar-MMV Screening Library” (2021)
